Seven compounds from ChEMBL document CHEMBL2218924, “A broad activity screen in support of a chemogenomic map for kinase signalling research and drug discovery” (Biochem J, 2013) can be followed below.

In assay [1] the target is T1, Protein kinase C zeta type (Homo sapiens) (UniProt Q05513).
T1 sequence (whole entry): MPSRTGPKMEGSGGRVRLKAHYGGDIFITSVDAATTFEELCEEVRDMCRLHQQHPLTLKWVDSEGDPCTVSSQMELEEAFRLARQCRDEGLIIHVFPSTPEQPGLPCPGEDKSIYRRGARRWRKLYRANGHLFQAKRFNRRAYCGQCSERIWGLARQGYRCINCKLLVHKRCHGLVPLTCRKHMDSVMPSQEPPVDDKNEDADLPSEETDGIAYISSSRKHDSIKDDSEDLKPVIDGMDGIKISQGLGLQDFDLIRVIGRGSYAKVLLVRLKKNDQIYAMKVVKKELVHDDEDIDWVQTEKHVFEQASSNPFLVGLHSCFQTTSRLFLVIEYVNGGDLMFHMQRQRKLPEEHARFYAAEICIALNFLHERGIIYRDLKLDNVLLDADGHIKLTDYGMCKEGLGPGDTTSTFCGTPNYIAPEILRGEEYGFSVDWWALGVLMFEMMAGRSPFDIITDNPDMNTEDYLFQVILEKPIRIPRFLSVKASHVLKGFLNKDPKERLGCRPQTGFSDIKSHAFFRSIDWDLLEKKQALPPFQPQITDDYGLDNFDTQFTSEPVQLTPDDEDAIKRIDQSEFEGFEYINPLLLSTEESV
As to conditions: at 1 µM; call rule not given here.

In assay [2] the target is T2, Mitogen-activated protein kinase kinase kinase 5 (Homo sapiens) (UniProt Q99683).
T2 sequence (whole entry): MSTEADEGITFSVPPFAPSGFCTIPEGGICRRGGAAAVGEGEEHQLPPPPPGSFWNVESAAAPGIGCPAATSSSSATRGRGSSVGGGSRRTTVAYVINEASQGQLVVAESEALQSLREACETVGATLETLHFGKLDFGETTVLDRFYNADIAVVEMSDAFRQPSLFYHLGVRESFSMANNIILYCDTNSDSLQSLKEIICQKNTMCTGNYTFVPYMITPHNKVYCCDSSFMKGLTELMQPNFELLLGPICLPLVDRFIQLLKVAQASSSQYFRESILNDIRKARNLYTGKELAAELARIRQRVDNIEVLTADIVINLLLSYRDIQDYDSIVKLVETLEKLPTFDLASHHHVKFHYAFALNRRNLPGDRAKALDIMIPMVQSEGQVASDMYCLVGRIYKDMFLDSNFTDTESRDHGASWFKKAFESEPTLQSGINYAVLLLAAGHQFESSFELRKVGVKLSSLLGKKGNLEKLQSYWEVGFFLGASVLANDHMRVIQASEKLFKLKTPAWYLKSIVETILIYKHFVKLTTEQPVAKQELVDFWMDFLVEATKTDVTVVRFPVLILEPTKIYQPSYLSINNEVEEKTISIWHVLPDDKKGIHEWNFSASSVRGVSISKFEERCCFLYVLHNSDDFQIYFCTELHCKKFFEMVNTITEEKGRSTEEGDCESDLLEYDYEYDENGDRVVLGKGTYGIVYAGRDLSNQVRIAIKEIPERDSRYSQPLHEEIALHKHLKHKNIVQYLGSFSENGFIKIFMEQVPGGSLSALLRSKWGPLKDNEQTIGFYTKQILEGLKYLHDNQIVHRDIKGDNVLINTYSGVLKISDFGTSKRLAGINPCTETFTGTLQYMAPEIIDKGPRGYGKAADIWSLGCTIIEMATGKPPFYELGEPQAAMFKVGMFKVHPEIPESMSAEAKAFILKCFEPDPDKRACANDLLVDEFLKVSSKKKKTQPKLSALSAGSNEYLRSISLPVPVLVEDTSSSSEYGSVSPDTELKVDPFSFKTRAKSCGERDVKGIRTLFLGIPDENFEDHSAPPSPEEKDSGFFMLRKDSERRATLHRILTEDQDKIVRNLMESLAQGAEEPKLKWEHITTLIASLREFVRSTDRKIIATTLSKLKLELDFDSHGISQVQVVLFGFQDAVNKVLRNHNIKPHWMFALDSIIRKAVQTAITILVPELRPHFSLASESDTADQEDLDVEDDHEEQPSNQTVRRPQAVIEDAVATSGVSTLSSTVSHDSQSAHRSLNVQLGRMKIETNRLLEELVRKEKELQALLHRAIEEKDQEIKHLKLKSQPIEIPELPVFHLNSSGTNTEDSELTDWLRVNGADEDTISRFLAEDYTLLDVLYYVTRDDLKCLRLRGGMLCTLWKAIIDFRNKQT
As to conditions: at 10 µM.

Assay [3] addresses Tyrosine-protein kinase ABL1 (Homo sapiens) (UniProt P00519). As to conditions: at 1 µM.
For assay [4] the target is unchanged. As to conditions: at 10 µM.
For assay [5], the target named is Tyrosine-protein kinase ABL2 (Homo sapiens) (UniProt P42684). As to conditions: at 1 µM.
Chain of Tyrosine-protein kinase ABL2 (Homo sapiens) (P42684 whole entry): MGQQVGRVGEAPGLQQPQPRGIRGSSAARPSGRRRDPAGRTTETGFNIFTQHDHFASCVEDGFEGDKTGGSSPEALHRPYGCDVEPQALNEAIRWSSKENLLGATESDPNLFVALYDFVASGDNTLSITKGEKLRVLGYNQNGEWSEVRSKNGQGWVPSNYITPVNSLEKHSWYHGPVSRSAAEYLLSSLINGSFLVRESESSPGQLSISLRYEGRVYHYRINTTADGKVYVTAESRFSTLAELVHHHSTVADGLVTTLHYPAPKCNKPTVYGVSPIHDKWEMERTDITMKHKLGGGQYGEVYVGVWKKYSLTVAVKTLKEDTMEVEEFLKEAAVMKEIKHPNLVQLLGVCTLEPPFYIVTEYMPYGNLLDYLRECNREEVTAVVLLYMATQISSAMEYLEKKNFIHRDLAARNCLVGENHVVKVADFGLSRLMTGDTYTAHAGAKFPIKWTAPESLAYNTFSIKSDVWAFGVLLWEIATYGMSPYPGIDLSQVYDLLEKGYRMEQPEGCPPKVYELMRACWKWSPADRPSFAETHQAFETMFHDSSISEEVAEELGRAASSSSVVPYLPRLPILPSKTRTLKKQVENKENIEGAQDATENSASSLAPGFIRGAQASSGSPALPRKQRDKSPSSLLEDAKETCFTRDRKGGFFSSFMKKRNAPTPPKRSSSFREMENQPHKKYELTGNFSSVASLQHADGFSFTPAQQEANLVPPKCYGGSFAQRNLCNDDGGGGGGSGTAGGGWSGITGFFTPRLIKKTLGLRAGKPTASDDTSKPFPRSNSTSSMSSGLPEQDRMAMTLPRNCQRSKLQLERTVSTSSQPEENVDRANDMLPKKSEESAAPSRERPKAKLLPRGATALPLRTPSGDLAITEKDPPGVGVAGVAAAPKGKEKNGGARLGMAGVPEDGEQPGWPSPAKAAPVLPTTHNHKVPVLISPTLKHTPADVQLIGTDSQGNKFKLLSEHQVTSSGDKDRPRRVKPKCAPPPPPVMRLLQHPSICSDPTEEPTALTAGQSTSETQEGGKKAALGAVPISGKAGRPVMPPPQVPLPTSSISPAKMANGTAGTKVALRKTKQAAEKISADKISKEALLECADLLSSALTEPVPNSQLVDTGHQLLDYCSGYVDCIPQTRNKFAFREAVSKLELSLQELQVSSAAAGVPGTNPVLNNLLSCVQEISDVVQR
The target is the same in assay [6]. As to conditions: at 10 µM.
Assay [7] deals with T3, Aurora kinase A (Homo sapiens) (UniProt O14965).
T3 sequence (whole entry): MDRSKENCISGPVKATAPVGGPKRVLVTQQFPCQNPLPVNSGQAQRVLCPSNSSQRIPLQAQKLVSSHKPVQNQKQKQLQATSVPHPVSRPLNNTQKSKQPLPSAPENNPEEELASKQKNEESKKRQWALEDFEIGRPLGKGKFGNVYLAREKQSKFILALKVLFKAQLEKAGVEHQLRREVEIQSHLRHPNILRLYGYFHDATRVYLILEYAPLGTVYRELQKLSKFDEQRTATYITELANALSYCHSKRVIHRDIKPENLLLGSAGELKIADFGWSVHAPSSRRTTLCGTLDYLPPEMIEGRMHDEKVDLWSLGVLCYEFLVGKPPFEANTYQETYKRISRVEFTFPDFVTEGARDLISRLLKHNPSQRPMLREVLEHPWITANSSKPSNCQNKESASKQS
As to conditions: at 1 µM.

Assay [8] deals with T3, Aurora kinase A (Homo sapiens). As to conditions: at 10 µM.
In assay [9] the target is Aurora kinase B (Homo sapiens) (UniProt Q96GD4). As to conditions: at 1 µM.
Chain of Aurora kinase B (Homo sapiens) (Q96GD4 whole entry): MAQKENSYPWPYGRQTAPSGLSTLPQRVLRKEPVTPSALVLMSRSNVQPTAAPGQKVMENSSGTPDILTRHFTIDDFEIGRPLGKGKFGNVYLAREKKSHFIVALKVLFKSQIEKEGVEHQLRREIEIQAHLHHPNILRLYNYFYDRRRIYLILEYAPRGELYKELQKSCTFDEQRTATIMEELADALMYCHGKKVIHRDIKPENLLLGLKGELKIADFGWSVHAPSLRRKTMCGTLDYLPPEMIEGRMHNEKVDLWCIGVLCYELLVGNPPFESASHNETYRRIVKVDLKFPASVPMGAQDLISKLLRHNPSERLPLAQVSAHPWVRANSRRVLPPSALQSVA
For assay [10] the target is unchanged. As to conditions: at 10 µM.
In assay [11] the target is T4, Aurora kinase C (Homo sapiens) (UniProt Q9UQB9).
T4 sequence (whole entry): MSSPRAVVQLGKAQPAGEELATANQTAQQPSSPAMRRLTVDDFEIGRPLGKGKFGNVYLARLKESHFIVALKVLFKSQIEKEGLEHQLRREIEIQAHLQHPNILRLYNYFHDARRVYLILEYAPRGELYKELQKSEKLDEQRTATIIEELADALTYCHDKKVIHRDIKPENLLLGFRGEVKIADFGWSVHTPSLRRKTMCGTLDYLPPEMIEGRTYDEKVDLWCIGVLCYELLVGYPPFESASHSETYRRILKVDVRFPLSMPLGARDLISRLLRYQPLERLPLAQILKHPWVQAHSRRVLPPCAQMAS
As to conditions: at 1 µM.

For assay [12], the target named is T4, Aurora kinase C (Homo sapiens). As to conditions: at 10 µM.
Assay [13] deals with Tyrosine-protein kinase receptor UFO (Homo sapiens) (UniProt P30530). As to conditions: at 1 µM.
Chain of Tyrosine-protein kinase receptor UFO (Homo sapiens) (P30530 whole entry): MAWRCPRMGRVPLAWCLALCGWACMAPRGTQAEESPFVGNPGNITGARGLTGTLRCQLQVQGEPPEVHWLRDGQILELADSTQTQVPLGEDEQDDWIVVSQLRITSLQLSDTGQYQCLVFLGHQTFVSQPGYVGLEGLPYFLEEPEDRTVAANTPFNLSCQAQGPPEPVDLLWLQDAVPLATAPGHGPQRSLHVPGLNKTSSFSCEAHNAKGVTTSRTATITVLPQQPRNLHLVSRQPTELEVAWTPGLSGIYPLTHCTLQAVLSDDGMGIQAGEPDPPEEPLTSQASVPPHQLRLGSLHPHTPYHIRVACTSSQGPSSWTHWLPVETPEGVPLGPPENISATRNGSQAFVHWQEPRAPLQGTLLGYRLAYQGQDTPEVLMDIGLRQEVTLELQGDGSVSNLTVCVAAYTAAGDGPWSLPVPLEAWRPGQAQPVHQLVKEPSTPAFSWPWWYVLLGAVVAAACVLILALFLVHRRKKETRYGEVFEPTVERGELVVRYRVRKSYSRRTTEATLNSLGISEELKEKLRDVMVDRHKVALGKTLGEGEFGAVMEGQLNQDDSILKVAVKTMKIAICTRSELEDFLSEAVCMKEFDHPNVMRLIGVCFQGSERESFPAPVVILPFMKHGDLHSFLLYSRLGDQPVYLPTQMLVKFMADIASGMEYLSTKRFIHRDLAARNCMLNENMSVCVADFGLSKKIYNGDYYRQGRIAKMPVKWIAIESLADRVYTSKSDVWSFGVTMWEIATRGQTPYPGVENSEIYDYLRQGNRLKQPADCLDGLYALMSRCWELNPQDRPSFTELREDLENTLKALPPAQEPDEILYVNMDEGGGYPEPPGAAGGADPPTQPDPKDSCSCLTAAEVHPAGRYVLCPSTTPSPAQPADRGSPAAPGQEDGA
For assay [14] the target is unchanged. As to conditions: at 10 µM.
The target in assay [15] is Protein-tyrosine kinase 6 (Homo sapiens) (UniProt Q13882). As to conditions: at 1 µM.
The target is the same in assay [16]. As to conditions: at 10 µM.
For assay [17], the target named is Tyrosine-protein kinase BTK (Homo sapiens) (UniProt Q06187). As to conditions: at 1 µM.
Chain of Tyrosine-protein kinase BTK (Homo sapiens) (Q06187 whole entry): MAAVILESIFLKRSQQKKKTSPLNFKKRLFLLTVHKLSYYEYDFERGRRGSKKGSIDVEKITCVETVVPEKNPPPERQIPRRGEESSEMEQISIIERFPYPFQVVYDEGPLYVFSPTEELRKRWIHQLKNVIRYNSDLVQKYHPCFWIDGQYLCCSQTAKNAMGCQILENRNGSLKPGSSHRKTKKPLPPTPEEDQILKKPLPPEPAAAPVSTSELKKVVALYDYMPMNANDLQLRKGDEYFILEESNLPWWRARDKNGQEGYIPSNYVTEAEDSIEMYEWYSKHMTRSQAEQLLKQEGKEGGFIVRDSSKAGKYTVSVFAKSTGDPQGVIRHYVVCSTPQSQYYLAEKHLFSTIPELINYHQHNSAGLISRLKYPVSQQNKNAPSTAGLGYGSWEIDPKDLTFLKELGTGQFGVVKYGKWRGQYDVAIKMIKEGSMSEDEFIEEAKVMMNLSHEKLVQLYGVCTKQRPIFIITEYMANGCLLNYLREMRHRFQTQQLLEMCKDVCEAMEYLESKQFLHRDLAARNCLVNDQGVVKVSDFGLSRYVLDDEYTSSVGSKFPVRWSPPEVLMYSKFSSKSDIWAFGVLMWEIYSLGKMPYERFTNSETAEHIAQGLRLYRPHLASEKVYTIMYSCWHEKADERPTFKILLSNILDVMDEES
For assay [18] the target is unchanged. As to conditions: at 10 µM.
The target in assay [19] is Tyrosine-protein kinase Blk (Homo sapiens) (UniProt P51451). As to conditions: at 1 µM.
Chain of Tyrosine-protein kinase Blk (Homo sapiens) (P51451 2-505 limits assumed): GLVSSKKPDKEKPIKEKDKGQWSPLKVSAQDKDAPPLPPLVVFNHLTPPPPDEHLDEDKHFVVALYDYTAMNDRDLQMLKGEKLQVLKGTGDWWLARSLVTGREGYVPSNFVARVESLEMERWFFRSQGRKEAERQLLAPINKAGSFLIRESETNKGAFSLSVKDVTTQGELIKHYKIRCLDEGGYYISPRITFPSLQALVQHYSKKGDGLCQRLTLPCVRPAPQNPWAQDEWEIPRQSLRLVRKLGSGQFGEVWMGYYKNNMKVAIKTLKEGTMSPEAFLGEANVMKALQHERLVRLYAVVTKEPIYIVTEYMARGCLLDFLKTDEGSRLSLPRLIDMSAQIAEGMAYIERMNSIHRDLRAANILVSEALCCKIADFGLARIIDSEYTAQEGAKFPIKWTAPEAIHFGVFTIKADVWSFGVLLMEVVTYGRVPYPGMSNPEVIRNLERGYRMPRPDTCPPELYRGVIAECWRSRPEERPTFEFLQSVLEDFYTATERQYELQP
The target is the same in assay [20]. As to conditions: at 10 µM.

Chain of Tyrosine-protein kinase ABL1 (Homo sapiens) (P00519 whole entry): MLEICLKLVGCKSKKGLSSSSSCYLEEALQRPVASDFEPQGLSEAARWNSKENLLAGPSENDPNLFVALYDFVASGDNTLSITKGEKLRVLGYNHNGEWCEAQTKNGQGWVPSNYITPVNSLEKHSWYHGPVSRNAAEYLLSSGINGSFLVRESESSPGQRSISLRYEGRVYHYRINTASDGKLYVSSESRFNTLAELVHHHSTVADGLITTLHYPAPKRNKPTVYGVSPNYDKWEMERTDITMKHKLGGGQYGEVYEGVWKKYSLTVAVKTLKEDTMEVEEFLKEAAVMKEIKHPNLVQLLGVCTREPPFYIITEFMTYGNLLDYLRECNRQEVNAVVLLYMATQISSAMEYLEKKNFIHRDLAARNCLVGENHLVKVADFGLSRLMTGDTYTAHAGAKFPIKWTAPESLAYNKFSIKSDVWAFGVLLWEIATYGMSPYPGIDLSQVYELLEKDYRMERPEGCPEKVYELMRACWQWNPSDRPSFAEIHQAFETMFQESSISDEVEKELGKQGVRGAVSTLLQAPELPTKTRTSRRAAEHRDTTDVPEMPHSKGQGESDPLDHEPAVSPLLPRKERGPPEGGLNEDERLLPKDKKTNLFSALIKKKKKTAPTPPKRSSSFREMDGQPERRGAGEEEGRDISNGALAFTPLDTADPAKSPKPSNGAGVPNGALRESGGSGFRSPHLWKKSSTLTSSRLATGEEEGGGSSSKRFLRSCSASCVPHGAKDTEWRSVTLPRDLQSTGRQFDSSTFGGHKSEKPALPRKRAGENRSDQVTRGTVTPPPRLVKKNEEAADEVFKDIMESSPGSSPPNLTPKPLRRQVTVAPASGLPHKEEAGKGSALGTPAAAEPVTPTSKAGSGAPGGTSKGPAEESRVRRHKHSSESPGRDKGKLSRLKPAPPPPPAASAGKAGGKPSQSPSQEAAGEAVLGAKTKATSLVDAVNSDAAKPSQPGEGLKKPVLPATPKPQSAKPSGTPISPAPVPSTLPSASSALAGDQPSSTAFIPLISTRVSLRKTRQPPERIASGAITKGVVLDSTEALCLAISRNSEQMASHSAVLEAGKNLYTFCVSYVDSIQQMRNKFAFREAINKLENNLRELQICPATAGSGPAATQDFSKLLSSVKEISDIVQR

On to `Oc1c2ccccc2c2c3c(cccc13)N=N2`, for which the residual activity in [1] is 110% (inactive); in assay [2] it was 5%; in [3] it was 83%; in assay [4], 56%; in assay [5] it was 87%; in assay [6] it was 72%. Besides, the residual activity in assay [7] was found to be 19%; in assay [8], 2%; in [9], 1%; in [10], 0%; in [11] it was 9%; in [12] it was 4%. Besides, the residual activity in [13] turned out to be 50%; in [14], 17%; in assay [15], 95%; in [16], 95%; in assay [17], 88%; in [18], 57%. Further, the residual activity stood at 97% in assay [19] and 45% in [20].
Consider `O=C(Nc1cccc(Nc2cc(Nc3cccc(C(F)(F)F)c3)ncn2)c1)C1CC1`, for which the residual activity in assay [1] was 101% (inactive); in assay [2], 104%; in assay [3], 84%; in assay [4], 104%; in [5], 92%; in [6], 90%. Besides, the residual activity in assay [7] amounted to 95%; in assay [8] it was 82%; in assay [9] it was 68%; in assay [10], 30%; in [11], 90%; in [12], 87%. The residual activity in assay [13] stood at 102%; in assay [14], 83%; in assay [15] it was 94%; in assay [16], 94%; in assay [17], 99%; in assay [18], 71%. Further, the residual activity turned out to be 97% in [19] and 69% in assay [20].
For `CO[C@H]1C[C@@H]2CC[C@@H](C)[C@@](O)(O2)C(=O)C(=O)N2CCCC[C@H]2C(=O)O[C@H]([C@H](C)C[C@@H]2CC[C@@H](O)[C@H](OC)C2)CC(=O)[C@H](C)/C=C(\C)[C@@H](O)[C@@H](OC)C(=O)[C@H](C)C[C@H](C)/C=C/C=C/C=C/1C`, the residual activity was 96% (inactive) in assay [1]; 96% in assay [2]; 91% in assay [3]; 139% in assay [4]; 119% in assay [5]; 118% in assay [6]. In addition, the residual activity was 87% in assay [7]; 118% in assay [8]; 92% in assay [9]; 73% in assay [10]; 79% in assay [11]; 69% in [12]. Further, the residual activity came out at 89% in assay [13]; 84% in [14]; 101% in assay [15]; 102% in [16]; 91% in [17]; 106% in assay [18]. The residual activity in [19] is 90%; in assay [20], 82%.
Turning to `COc1cc2ncnc(Nc3ccc(Oc4ccccc4)cc3)c2cc1OC`, the residual activity in assay [1] was 108% (inactive); in assay [2], 73%; in assay [3], 61%; in [4], 75%; in assay [5], 82%; in assay [6], 93%. Moreover, the residual activity was found to be 52% in assay [7]; 30% in [8]; 28% in [9]; 9% in assay [10]; 59% in assay [11]; 59% in [12]. The residual activity in assay [13] stood at 54%; in assay [14], 25%; in assay [15], 7%; in assay [16], 4%; in assay [17] it was 15%; in [18] it was 2%. Besides, the residual activity in [19] and in assay [20] was 0% throughout.
Regarding `CC[n+]1c(/C=C/N(C)c2ccccc2)n(-c2ccccc2)c2ccc(-c3nc4ccccc4s3)cc21`, the residual activity in [1] was 107% (inactive); in assay [2] it was 102%; in [3], 115%; in assay [4], 146%; in [5], 112%; in [6] it was 85%. In addition, the residual activity in [7] amounted to 117%; in assay [8] it was 139%; in assay [9] it was 139%; in [10], 91%; in assay [11], 107%; in assay [12] it was 93%. In addition, the residual activity in assay [13] worked out at 134%; in [14] it was 58%; in assay [15], 109%; in assay [16] it was 94%; in assay [17], 87%; in assay [18] it was 58%. Further, the residual activity in assay [19] came out at 100%; in assay [20], 55%.
On to `COc1cccc(-c2cc(=O)c3ccccc3o2)c1N`, for which the residual activity in assay [1] is 111% (inactive); in assay [2], 112%; in assay [3], 111%; in [4], 92%; in assay [5], 115%; in [6] it was 74%. The residual activity in assay [7] was 122%; in [8] it was 107%; in assay [9], 113%; in assay [10], 103%; in assay [11] it was 99%; in assay [12], 94%. For the same compound, the residual activity in assay [13] was found to be 119%; in assay [14], 111%; in assay [15], 105%; in assay [16] it was 105%; in assay [17], 94%; in [18], 100%. Moreover, the residual activity in [19] is 114%; in assay [20], 103%.
Consider `Nc1nc(Nc2ccc(S(N)(=O)=O)cc2)nn1C(=S)Nc1c(F)cccc1F`, for which the residual activity in [1] is 75% (inactive); in assay [2] it was -1%; in [3] it was -5%; in [4], -5%; in [5], -2%; in assay [6], -2%. Further, the residual activity in assay [7] was 1%; in assay [8], 10%; in [9], 0%; in [10] it was 0%; in assay [11], -2%; in assay [12], 0%. Moreover, the residual activity in assay [13] is 3%; in assay [14], 2%; in assay [15], 49%; in assay [16], 8%; in assay [17] it was 79%; in assay [18] it was 27%. In addition, the results for the residual activity in assay [19] and in [20] were 7% and 0%, respectively.
